# Test results taken from PubChem BioAssay AID1903 (Southern Research Specialized Biocontainment Screening …, 2009).
# Where “and” joins values, the source holds several entries; their conditions need not be identical. Equal values may be shown once. The whole screen tested about 310,000 compounds, of which about 1,200 (0.39%) were called active. These entries were drawn from the full list. Entries with a potency or affinity are not part of this list. A number with no mark means an inactive call. No rule for the calls is given here.
# Target: Large T antigen (Simian virus 40) (UniProt P03070)
# Experiment: TAg ATPase/helicase activity blockers – biochemical (AID 1903)
# Details: SV40 large T antigen ATPase/helicase inhibition assay; at 20 µM; active compounds read high
# Chain of Large T antigen (Simian virus 40) (P03070 whole entry, looked up): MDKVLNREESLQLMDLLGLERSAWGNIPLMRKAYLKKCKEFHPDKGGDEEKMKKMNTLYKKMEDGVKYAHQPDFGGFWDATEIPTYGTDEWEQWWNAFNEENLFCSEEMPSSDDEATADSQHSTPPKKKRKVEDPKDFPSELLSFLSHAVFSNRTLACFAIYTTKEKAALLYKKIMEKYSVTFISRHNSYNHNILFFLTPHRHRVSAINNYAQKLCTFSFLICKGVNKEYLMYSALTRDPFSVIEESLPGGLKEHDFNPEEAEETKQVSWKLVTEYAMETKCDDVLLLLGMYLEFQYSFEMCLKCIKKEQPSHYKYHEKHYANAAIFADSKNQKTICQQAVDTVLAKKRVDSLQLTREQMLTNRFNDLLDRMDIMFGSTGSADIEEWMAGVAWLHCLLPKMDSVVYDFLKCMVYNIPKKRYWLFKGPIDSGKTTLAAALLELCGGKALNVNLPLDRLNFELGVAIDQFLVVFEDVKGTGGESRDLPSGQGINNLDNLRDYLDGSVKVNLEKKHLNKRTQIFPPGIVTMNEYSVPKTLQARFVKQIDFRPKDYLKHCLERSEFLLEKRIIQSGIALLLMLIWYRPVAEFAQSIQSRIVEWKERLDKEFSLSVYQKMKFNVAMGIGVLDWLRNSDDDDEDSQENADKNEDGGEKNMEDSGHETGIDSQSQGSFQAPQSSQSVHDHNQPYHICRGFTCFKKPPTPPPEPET
row,SMILES,inhibition
1,COc1ccc(NC(=O)c2sc(SC)nc2N)cc1,3.33%
2,COc1ccc(NC(=O)c2sc(SCc3ccccc3)nc2N)cc1,1.41%
3,CC(=O)Nc1ccc2nc(CN3CCN(CC=C(C)C)C(CCO)C3)ccc2c1 (centres undefined),5.4%
4,COc1ccc(C(=O)NNC(=O)C(=O)NC(C)c2ccccc2)cc1OC (centres undefined),-0.06%
5,O=C(O)c1ccc2c(c1)C(c1ccccc1)OC2=O (centres undefined),11%
6,COc1ccccc1CC(=O)Nc1ccc(-c2nnc(-c3ccco3)o2)cc1,5.22%
7,CCOc1ccc(CCNC(=O)c2cccc(S(=O)(=O)N3CCCC3)c2)cc1OCC,2.19%
8,O=c1cc(O)c2ccc(O)cc2o1,4.04%
9,COc1ccc2c(c1)c(=O)oc1cc(O)ccc12,10.3%
10,COc1ccc2c(c1)oc(=O)c1ccccc12,2.39%
11,Cc1cc(=O)oc2cc(O)ccc12,17.8%
12,Clc1ccccc1N1CCN(Cc2c[nH]c3ccccc23)CC1,1.73%
13,O=C(Cn1nnc(-c2ccccc2)n1)Nc1ccccc1N1CCOCC1,-3.12%
14,C[N+]1=C(/C=C/Nc2ccccc2Cl)C(C)(C)c2ccccc21,21.8%
15,COC(=O)c1ccc2c(c1)C(C)(C)C(/C=C/c1ccccc1O)=[N+]2C,21.7%
16,O=C(NC1CCCCC1)c1sc(=S)n2c1[nH]c(=O)c1ccccc12,6.27%
17,O=C(NCc1ccco1)c1sc(=S)n2c1[nH]c(=O)c1ccccc12,23.2%
18,Cc1ccc(N(C(=O)c2csnn2)C(C(=O)NC2CCCCC2)c2ccccn2)cc1C (centres undefined),4.41%
19,CCCCCCCCCC[n+]1cccc2c3ccccc3ccc21,23.8%
20,[O-][n+]1c2ccccc2cc2ccccc21,3.6%
21,Cc1ccc2ccccc2[n+]1CCCS(=O)(=O)[O-],5.88%
22,CCCCC[n+]1cccc2c3ccccc3ccc21,5.51%
23,CN(C)C(=O)c1ccc(-c2nnc(NCc3ccccc3)c3ccccc23)cc1,17.7%
24,CCOC(=O)c1c(S(=O)(=O)NCC(=O)Nc2ccc(F)cc2)c(C)n(C)c1C,2.6%
25,CCOc1ccccc1NC(=O)Cn1c(=O)c(OCC)nc2cnccc21,13.5%

row,SMILES,inhibition
1,COc1ccc2ccccc2c1C1CC(=O)N2CN(C)CSC2=C1C#N (centres undefined),28.9%
2,COc1ccc(Br)cc1C1CC(=O)N2CN(Cc3ccccc3)CSC2=C1C#N (centres undefined),35% and 18.8%
3,CN1CSC2=C(C#N)C(c3cccc(OCc4ccccc4)c3)CC(=O)N2C1 (centres undefined),43.1%
4,COc1ccc(C2CC(=O)N3CN(c4ccccc4F)CSC3=C2C#N)cc1OC (centres undefined),51.3%
5,Cc1cccc(C(=O)N2CC3(C)CC2CC(C)(C)C3)c1 (centres undefined),3.07%
6,O=C(c1cccc([N+](=O)[O-])c1)c1ccc2c(c1)OCCOCCOCCOCCO2,7.91%
7,Cc1cccc(N2CCN(C(=O)CCCn3c(=O)c4cccn4c4cccnc43)CC2)c1C,9.66%
8,CCN1CCN(C(=O)C2=CC(c3ccc(C)cc3)=NS(=O)(=O)N2C)CC1,16.5%
9,CCN1C(=O)N[C@@H](CCc2ccccc2)[C@@H](C(=O)OC)[C@H]1C,23.2%
10,COc1cccc(NC(=O)CSCC(=O)Nc2ccccc2)c1,13.8%
11,O=C(CN1CCCCC1)Nc1ccc(N2CCCCCC2)cc1,31.6%
12,CC(=O)Nc1ccc(N2CCCC2)cc1,0.723%
13,CC(=O)Nc1ccc(N2CCN(C(C)=O)CC2)cc1,27.6%
14,CCC(=O)Nc1ccc(N2CCCCC2)cc1,34.9%
15,CNC(=O)C12CC3CC(CC(Cl)(C3)C1)C2,11.2%
16,O=C(CC(C(=O)O)c1cccc(Br)c1)c1ccc(Cl)cc1 (centres undefined),9.51%
17,Nc1cccc2cnccc12,3.43%
18,N#Cc1cccc2cnccc12,7.69%
19,O=C(CSc1ccc(-c2ccccc2)nn1)c1cccs1,3.38%
20,Cc1nonc1OCCNCc1c(C(=O)N(C)C)nc2ccc(Cl)cn12,6.84%
21,C(=C\c1ccco1)/C=N/n1cnnc1,21.7%
22,S=c1[nH]nc(-c2ccncc2)n1/N=C/C=C/c1ccco1,28.8%
23,Cc1ccc(N/N=C/C=C/c2ccco2)cc1,12.9%
24,O=C1OC(c2ccc(Cl)cc2)=N/C1=C\C=C\c1ccco1,58.1%
